# In ChEMBL document CHEMBL1961873, “Compounds: GSK PKIS; Assays: Nanosyn kinase panel” (2012):
# Assays:
# [1] = biological target: Sphingosine kinase 1 (Homo sapiens) (UniProt Q9NYA1); conditions: at 1 µM;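 further: mean SPHK1 inhibition value reported from the GSK PKIS kinase panel screen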
# [2] = biological target: T1, Sphingosine kinase 2 (Homo sapiens) (UniProt Q9NRA0); conditions: at 0.1 µM
# T1 sequence (whole entry): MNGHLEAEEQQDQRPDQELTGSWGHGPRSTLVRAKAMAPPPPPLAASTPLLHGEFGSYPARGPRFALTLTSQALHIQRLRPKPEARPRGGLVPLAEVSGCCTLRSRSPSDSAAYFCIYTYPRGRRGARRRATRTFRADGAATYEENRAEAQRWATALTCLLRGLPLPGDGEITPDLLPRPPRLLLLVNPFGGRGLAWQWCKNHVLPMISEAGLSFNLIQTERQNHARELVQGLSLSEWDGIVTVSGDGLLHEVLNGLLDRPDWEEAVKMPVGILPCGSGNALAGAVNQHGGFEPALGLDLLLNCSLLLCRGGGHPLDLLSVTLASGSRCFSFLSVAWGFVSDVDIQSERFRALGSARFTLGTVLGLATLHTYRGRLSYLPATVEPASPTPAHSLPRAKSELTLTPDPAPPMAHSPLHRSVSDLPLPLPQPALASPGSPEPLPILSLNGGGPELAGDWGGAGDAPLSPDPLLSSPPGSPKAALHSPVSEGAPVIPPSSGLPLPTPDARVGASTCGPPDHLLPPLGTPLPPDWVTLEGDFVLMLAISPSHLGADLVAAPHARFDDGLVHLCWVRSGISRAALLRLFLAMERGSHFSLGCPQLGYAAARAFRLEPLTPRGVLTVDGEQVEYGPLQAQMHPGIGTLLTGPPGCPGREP
# [3] = biological target: T1, Sphingosine kinase 2 (Homo sapiens); conditions: at 1 µM
# [4] = biological target: Casein kinase II subunit alpha (Homo sapiens) (UniProt P68400); conditions: at 0.1 µM
# [5] = biological target: Casein kinase II subunit alpha (Homo sapiens) (UniProt P68400); conditions: at 1 µM
# [6] = biological target: T2, Inhibitor of nuclear factor kappa-B kinase subunit alpha (Homo sapiens) (UniProt O15111); conditions: at 0.1 µM
# T2 sequence (whole entry): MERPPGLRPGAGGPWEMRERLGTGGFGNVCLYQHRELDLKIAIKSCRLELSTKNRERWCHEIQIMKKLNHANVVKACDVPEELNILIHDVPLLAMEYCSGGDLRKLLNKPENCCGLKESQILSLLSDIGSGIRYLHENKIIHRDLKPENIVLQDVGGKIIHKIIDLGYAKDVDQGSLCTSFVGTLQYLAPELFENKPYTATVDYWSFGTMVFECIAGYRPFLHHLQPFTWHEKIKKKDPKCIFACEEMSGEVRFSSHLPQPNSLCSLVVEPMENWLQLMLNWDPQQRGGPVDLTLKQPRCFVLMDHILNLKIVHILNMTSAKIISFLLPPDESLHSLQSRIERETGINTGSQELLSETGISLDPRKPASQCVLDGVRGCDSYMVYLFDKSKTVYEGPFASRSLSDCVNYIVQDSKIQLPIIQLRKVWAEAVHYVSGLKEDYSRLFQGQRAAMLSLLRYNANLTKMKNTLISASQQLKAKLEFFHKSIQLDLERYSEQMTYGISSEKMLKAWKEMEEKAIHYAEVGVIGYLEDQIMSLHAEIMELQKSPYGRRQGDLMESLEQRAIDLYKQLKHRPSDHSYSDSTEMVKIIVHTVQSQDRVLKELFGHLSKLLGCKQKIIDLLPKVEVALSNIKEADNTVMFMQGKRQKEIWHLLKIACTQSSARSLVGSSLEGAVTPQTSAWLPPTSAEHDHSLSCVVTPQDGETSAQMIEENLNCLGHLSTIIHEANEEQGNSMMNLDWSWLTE
# [7] = biological target: T2, Inhibitor of nuclear factor kappa-B kinase subunit alpha (Homo sapiens); conditions: at 1 µM
# [8] = biological target: T3, Inhibitor of nuclear factor kappa-B kinase subunit beta (Homo sapiens) (UniProt O14920); conditions: at 0.1 µM
# T3 sequence (whole entry): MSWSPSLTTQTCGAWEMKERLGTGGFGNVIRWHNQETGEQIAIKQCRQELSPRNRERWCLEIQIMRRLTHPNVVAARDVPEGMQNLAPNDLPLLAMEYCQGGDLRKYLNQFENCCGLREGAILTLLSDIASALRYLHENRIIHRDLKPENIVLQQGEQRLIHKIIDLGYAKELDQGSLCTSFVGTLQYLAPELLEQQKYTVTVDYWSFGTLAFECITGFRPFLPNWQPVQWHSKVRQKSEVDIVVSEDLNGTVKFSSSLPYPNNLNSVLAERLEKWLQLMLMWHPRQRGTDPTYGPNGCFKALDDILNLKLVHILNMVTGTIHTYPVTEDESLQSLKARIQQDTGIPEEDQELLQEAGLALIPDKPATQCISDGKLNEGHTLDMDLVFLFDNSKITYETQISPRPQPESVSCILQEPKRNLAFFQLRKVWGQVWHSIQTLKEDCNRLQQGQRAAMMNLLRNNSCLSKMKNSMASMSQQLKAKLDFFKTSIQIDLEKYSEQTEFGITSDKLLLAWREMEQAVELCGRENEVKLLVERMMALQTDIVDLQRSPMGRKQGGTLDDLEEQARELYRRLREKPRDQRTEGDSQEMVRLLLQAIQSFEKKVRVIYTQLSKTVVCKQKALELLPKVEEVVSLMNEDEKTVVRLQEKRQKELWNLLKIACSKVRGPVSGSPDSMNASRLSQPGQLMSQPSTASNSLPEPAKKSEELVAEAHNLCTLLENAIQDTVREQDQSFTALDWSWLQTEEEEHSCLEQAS
# [9] = biological target: T3, Inhibitor of nuclear factor kappa-B kinase subunit beta (Homo sapiens); conditions: at 1 µM
# [10] = biological target: T4, Inhibitor of nuclear factor kappa-B kinase subunit epsilon (Homo sapiens) (UniProt Q14164); conditions: at 0.1 µM
# T4 sequence (whole entry): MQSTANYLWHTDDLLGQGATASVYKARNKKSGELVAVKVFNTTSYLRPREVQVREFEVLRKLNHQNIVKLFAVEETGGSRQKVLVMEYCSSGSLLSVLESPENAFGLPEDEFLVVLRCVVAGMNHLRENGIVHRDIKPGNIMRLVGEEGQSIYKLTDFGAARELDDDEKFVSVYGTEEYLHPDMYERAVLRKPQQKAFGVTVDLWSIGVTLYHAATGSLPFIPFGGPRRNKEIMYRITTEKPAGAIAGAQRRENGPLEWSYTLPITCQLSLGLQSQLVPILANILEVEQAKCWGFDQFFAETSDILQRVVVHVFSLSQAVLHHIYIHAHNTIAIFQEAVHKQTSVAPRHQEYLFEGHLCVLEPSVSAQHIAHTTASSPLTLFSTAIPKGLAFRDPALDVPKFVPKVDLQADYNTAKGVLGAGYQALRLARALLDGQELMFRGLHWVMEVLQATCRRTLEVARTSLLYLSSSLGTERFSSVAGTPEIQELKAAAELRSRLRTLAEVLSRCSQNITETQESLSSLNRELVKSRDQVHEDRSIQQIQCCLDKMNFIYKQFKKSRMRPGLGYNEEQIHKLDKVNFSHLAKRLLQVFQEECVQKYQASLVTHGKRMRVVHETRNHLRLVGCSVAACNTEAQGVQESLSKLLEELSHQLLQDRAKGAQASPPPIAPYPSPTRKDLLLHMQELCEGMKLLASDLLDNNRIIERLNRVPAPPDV
# [11] = biological target: T4, Inhibitor of nuclear factor kappa-B kinase subunit epsilon (Homo sapiens); conditions: at 1 µM
# [12] = biological target: T5, Serine/threonine-protein kinase Nek1 (Homo sapiens) (UniProt Q96PY6); conditions: at 0.1 µM
# T5 sequence (whole entry): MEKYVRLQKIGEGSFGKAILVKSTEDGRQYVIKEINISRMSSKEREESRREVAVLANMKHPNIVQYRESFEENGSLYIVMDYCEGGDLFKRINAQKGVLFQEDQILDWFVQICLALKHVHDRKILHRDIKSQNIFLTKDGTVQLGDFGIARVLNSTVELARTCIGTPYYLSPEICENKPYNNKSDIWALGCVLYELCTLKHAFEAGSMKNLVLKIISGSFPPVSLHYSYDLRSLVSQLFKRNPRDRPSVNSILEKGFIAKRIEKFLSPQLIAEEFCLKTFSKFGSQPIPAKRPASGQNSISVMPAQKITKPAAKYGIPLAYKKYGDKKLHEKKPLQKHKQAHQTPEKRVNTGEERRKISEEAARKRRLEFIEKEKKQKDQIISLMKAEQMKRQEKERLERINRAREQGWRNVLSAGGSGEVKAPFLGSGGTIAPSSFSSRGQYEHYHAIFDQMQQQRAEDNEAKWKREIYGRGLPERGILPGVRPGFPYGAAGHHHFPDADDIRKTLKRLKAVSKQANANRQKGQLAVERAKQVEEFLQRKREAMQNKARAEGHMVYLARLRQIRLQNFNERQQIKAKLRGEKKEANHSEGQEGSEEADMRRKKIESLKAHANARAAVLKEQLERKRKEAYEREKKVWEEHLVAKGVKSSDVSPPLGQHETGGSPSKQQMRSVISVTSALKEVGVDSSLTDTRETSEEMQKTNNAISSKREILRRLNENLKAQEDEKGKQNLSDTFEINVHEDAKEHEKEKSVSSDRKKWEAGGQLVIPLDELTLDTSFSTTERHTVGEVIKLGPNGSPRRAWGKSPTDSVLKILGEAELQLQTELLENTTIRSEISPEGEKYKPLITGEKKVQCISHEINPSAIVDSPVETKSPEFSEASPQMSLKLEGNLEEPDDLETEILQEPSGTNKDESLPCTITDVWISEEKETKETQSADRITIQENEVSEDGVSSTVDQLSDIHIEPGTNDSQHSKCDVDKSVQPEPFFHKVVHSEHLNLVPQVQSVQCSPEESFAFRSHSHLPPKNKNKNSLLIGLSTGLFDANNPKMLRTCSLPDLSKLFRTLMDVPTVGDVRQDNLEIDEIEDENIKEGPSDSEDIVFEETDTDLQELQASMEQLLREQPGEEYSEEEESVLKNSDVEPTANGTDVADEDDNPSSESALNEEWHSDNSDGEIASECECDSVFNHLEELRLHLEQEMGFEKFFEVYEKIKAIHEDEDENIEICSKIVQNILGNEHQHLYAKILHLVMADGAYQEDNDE
# [13] = biological target: T5, Serine/threonine-protein kinase Nek1 (Homo sapiens); conditions: at 1 µM
# [14] = biological target: T6, Serine/threonine-protein kinase Nek2 (Homo sapiens) (UniProt P51955); conditions: at 0.1 µM
# T6 sequence (whole entry): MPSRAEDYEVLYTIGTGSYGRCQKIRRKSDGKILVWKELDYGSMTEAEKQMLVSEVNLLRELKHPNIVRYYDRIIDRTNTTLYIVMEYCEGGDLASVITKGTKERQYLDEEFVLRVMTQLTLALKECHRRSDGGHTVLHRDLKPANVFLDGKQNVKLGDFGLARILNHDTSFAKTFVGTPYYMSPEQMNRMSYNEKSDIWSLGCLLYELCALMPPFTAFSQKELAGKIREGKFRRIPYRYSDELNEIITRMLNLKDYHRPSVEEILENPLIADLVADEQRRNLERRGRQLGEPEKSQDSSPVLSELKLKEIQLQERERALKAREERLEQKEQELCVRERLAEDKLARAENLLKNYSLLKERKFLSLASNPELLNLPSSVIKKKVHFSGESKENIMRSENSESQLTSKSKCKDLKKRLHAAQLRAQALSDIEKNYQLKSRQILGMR
# [15] = biological target: T6, Serine/threonine-protein kinase Nek2 (Homo sapiens); conditions: at 1 µM
# [16] = biological target: Serine/threonine-protein kinase Nek6 (Homo sapiens) (UniProt Q9HC98); conditions: at 0.1 µM
# [17] = biological target: Serine/threonine-protein kinase Nek6 (Homo sapiens) (UniProt Q9HC98); conditions: at 1 µM
# [18] = biological target: Serine/threonine-protein kinase Nek7 (Homo sapiens) (UniProt Q8TDX7); conditions: at 0.1 µM
# [19] = biological target: Serine/threonine-protein kinase Nek7 (Homo sapiens) (UniProt Q8TDX7); conditions: at 1 µM
# [20] = biological target: T7, Serine/threonine-protein kinase Nek9 (Homo sapiens) (UniProt Q8TD19); conditions: at 0.1 µM;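 further: reported value is the mean percent inhibition of NEK9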
# T7 sequence (whole entry): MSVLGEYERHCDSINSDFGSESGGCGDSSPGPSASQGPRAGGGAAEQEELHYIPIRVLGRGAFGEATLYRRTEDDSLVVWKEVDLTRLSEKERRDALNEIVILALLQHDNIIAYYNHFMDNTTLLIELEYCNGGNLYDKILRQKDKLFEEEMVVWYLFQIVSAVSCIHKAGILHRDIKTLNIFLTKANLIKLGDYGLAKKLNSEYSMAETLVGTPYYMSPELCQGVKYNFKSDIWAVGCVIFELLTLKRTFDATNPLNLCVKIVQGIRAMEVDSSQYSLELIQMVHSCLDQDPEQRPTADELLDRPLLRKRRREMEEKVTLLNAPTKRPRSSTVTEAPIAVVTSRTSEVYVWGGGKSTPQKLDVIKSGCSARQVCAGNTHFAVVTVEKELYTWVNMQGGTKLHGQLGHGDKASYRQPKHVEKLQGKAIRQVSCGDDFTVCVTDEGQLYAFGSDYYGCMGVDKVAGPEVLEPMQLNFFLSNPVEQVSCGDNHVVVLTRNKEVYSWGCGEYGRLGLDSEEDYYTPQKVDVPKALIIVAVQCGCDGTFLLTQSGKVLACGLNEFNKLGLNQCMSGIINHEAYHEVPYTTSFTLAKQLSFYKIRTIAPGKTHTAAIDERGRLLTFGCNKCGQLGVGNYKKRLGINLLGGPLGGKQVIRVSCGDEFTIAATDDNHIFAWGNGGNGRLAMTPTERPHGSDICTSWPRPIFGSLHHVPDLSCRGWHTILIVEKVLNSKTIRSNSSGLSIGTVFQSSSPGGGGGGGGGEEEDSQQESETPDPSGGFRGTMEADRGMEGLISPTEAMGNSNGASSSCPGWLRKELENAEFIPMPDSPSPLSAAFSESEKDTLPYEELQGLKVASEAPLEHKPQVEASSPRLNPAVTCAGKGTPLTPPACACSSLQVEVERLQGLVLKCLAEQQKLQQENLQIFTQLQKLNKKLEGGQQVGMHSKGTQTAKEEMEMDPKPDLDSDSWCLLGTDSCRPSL
# Serine/threonine-protein kinase Nek7 (Homo sapiens), sequence (Q8TDX7 whole entry, looked up): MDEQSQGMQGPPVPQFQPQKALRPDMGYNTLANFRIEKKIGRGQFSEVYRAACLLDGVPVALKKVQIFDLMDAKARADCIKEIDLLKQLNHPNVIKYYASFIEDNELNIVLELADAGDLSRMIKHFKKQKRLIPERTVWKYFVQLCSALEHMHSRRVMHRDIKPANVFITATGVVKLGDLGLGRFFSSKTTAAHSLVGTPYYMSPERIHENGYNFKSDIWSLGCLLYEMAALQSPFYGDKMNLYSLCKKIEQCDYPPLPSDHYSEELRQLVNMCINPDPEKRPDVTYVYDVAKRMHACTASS
# Casein kinase II subunit alpha (Homo sapiens), sequence (P68400 whole entry, looked up): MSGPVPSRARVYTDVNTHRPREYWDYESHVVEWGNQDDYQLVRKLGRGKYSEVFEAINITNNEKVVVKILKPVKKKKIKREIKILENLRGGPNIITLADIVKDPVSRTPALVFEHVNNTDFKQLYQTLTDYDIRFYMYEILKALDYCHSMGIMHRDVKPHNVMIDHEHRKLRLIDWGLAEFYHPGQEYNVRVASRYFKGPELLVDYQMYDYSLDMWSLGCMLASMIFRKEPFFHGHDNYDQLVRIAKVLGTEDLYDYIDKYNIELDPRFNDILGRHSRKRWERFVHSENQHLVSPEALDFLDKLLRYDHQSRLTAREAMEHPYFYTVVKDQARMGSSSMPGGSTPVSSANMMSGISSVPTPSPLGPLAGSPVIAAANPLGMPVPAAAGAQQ
# Serine/threonine-protein kinase Nek6 (Homo sapiens), sequence (Q9HC98 whole entry): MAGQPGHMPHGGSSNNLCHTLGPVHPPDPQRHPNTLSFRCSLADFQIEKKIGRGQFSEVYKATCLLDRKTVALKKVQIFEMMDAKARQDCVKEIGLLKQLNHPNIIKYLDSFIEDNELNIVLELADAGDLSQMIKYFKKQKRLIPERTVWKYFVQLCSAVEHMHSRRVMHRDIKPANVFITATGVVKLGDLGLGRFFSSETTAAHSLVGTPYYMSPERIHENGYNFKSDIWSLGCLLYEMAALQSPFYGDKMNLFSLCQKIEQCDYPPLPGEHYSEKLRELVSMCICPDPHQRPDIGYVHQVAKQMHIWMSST
# Sphingosine kinase 1 (Homo sapiens), sequence (Q9NYA1 whole entry): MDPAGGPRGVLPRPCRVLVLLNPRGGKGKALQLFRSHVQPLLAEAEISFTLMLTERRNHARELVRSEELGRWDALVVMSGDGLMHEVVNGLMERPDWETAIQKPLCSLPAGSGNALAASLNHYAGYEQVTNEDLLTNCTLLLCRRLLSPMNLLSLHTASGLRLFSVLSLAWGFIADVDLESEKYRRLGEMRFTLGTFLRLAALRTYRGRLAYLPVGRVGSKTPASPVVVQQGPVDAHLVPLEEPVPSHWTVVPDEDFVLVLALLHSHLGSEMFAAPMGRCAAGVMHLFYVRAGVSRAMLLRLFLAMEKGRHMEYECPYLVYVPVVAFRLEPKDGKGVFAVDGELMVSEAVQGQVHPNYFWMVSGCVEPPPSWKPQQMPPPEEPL
compound,measurement,setting,value
CC1=C(C(=O)Nc2ccc3[nH]ncc3c2)C(c2ccc(Cl)c(Cl)c2)CC(=O)N1 (stereo not given),inhibition,[1],-3.67%
same,inhibition,[2],-0.3%
same,inhibition,[3],-1.45%
same,inhibition,[4],2.1%
same,inhibition,[5],3.35%
same,inhibition,[6],5.09%
same,inhibition,[7],2.52%
same,inhibition,[8],3.16%
same,inhibition,[9],0.15%
same,inhibition,[10],0.83%
same,inhibition,[11],-0.94%
same,inhibition,[12],0.09%
same,inhibition,[13],-0.51%
same,inhibition,[14],1.92%
same,inhibition,[15],1.44%
same,inhibition,[16],-0.99%
same,inhibition,[17],-2.51%
same,inhibition,[18],2.34%
same,inhibition,[19],3.79%
same,inhibition,[20],7.85%
